Consider 92 molecules from PubChem BioAssay AID1347416 (National Center for Advancing Translational Sciences (NCATS), 2020).

About 1,600 (39%) of roughly 4,100 compounds were called active. Roughly 25% stayed inconclusive and do not appear here. Calls follow the shape of the dose curve; as a rule, active = well fitted inhibition curve with a large enough effect; inconclusive = small, poorly fitted or top-dose-only effect; inactive = no such curve, though single readings can be large or run the other way. The list shows a part of the results. Where a call stands in place of a potency, no number is given.
Potency is read from the fitted curve at half-maximal effect.

The test is described as follows: qHTS Validation assay for Inhibitors of Plasmodium falciparum Dd2 growth in vitro. Also: nearly all actives have a fitted effect of over 70% in size. The following applies: P. falciparum Dd2 in RBCs, SYBR Green growth, 72 h; series mostly up to 28.7 µM. A digest of the protocol: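 P. falciparum Dd2-infected red blood cells (2.5% hematocrit, 0.3% parasitemia) grown 72 h at 37 °C under 5% O2 with compounds in a titration, 29 uM to 0.5 nM final. Growth read as SYBR Green-1 fluorescence after ~16 h lysis; artesunate 300 nM as positive control.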
Consider `C[C@]1(CO)[C@H]2Cc3sc(NC(=O)C4CCCCC4)nc3[C@@H](CC(=O)NCc3cccnc3)[C@]2(C)CC[C@H]1O`, for which the Potency result was “inactive”. Consider `COc1ccccc1Oc1ncccc1CNCc1c(F)cccc1Cl`, for which the Potency entry is “inactive”.

Regarding `COc1cccc(CCC(=O)NC2CCN(C(=O)c3cc4c(=O)[nH]c(C)cn4n3)CC2)c1`, the Potency result is “inactive”.

Take `Cc1ccc(S(=O)(=O)Nc2cc(C)cn(Cc3ccc(F)cc3)c2=O)cc1`: the Potency result was “inactive”.

In the case of `CCc1noc(-c2cn(C3CCN(C(=O)c4ccc(N(C)C)cc4)CC3)nn2)n1`, the Potency entry was “inactive”. The same measure for `Nc1ccc2oc(-c3ccc4nc[nH]c4c3)nc2c1`: 13.3 µM (active); for `O=C(Nc1ccc2c(N3CCCCC3)ncnc2c1)c1cc(F)cc(F)c1`: 1.88 µM (active); for `CCNc1nc(OC)nc(Oc2ccc(=O)n(-c3ccccc3)n2)n1`: 5.96 µM (active). The same measure for `c1csc(-c2nc3nccc(-c4cc5ccccc5o4)n3n2)c1`: “inactive”; for `O=C(COc1ccc(-c2nnc3n2CCCC3)cc1)Nc1cccc(Br)c1`: “inactive”; for `CCN1CCN(Cc2ccc(NC(=O)c3ccc(C)c(NC(=O)C4=NN(c5ccccc5)C(=O)C4)c3)cc2C(F)(F)F)CC1`: 8.41 µM (active). The same measure for `CCOc1ccc(NC(=O)Nc2cc(OCC(F)(F)F)cc(OCC(F)(F)F)c2)cc1`: 13.3 µM (active); for `CCCCn1c2c(c(=N)c3c1CCC3)CCC2`: 8.41 µM (active).

For `Cc1cc(=O)n(CC(=O)Nc2ccccc2F)c(N2CCc3ccccc3C2)n1`, the Potency entry was “inactive”. The entry for `COCCNC(=O)[C@@H]1C[C@@H](O)CN1C1CCN(C(=O)Cc2ccccc2)CC1` is “inactive”; for `O=C(CCC1CCN(S(=O)(=O)c2ccccc2)CC1)NCc1ccc(F)cc1` it is “inactive”. The same measure for `CNC(=O)CCn1ncc2cc(OCc3ccccc3-c3ccccc3OC)ccc21`: 15.3 µM (active). The entry for `Cc1ccc(-n2nc3c(c2NC(=O)C(C)C)CS(=O)(=O)C3)c(C)c1` is “inactive”; for `CC(C)OC(=O)c1cccc(NC(=O)Cn2nnc3sc4c(c3c2=O)CCCC4)c1` it is “inactive”. Take `COC[C@H]1CCCN1[C@@H]1[C@H](O)[C@H](CO)O[C@@H]1CN(Cc1cccc(Cl)c1)Cc1cccc(Cl)c1`: the Potency is 10.6 µM (active).

For `Cc1ccsc1-c1[nH]nc2ncc(-c3ccccc3)nc12`, the Potency entry was “inactive”.

Consider `O=C(Nc1ccc2c(N3CCCC3)ncnc2c1)c1cccc(F)c1`, for which the Potency was 4.73 µM (active). Consider `CC1=C[C@@H](CNC(=O)COc2ccccc2)[C@H](C(C)C)C[C@H]1Cc1nnc(-c2cncn2C)o1`, for which the Potency was 13.3 µM (active). The same measure for `Cc1nn2c(c1-c1ccccc1[S+](C)(=O)[O-])N(CCC(C)C)CCC2`: 9.68 µM (active). Consider `O=C(CSc1nccn1-c1cccc(Cl)c1)NO`, for which the Potency entry was “inactive”.

Turning to `COc1cccc(CNC(=O)[C@@H]2C[C@@H](O)CN2C2CCN(C(=O)c3ccc(OC)c(F)c3)CC2)c1`, the Potency result is “inactive”. The same measure for `Cn1cccc1CN1CCn2c(nnc2-c2ccccc2)C1`: “inactive”; for `COc1cccc(NC(=O)c2sc3nc(C)c(C(=O)Nc4ccc(C)cc4C)c(-c4ccccc4Cl)c3c2N)c1`: 2.66 µM (active); for `Cc1[nH]n(-c2ccccc2)c(=O)c1/C=N/Nc1nncc(-c2ccccc2)n1`: 4.22 µM (active).

Turning to `CCc1ccc(NC(=O)CSc2nc3n[nH]c(C)c3c(=N)n2-c2ccc(C)cc2)cc1`, the Potency is 6.68 µM (active). The entry for `Cc1cc(C)n2nc(C(=O)N3CCN4C(=O)CN(C)C(=O)C4C3)cc2n1` (configuration not stated) is “inactive”; for `COc1ccc(-c2nnc(C[C@@H]3C[C@@H](C(C)C)[C@H](CNCc4cccnc4)C=C3C)o2)cc1` it is 6.68 µM (active); for `CC(C)c1cc(C(=O)Nc2cc(Cl)ccc2O)no1` it is 6.68 µM (active). The figure for `O=c1[nH]c(N2CCOCC2)nc2c1CCN(Cc1cc(Br)ccc1F)CC2` is 5.31 µM (active). Consider `O=C(NCCNc1ccnc2cc(Cl)ccc12)c1ccccc1F`, for which the Potency is 1.68 µM (active). The same measure for `CCCC(=O)N1CCn2c(nnc2[C@@H]2C[C@@H](O)CN2Cc2ccccc2)C1`: “inactive”; for `CCOC(=O)N1CCc2c(sc3nc4n(c(=O)c23)N=C(c2ccc(OC)cc2)CS4)C1`: “inactive”. The entry for `CCCN1C(=O)Cc2cc(C(=O)NCc3ccc(C)c(C)c3)ccc21` is “inactive”; for `COC(=O)c1ccc2nc(C[C@@H]3C[C@@H](C(C)C)[C@H](CNC4CCCCC4)C=C3C)[nH]c2c1` it is 8.41 µM (active). For `Cc1ccc(-c2nn(-c3ccccc3)cc2CSC(=N)N)cc1`, the Potency result is “inactive”.

Regarding `COc1ccc(NC(=O)c2cccc3c2CCN3C(=O)Nc2ccc(F)cc2)c(C)c1`, the Potency entry was “inactive”. The same measure for `Cc1noc(C)c1CCC(=O)NC1CCc2nn(CC3CC3)c(=O)n2CC1` (configuration not stated): “inactive”; for `CCOC(=O)c1cnc2ccc(OC)cc2c1Nc1ccc(N2CCN(C)CC2)cc1`: 1.68 µM (active). The figure for `COc1ccc(/C=N/Nc2cc(C)nc(-n3nc(C)cc3C)n2)c(OC)c1` is 5.31 µM (active); for `Cc1noc(C)c1-c1cc2cc(CN(C)C)oc2c(NCc2cccnc2)n1` it is 1.22 µM (active); for `c1cnc(N2CCOCC2)c(OC2CCNC2)n1` (configuration not stated) it is 7.5 µM (active).

Take `O=S(=O)(c1ccccc1)c1nnn2c1nc(NC1CCN(Cc3ccccc3)CC1)c1cc(Cl)ccc12`: the Potency is 2.99 µM (active). The figure for `CC(Oc1ccc(F)cc1)C(=O)Nc1cc(Cl)ccc1-n1cncn1` (configuration not stated) is 6.68 µM (active); for `Cc1occc1C(=O)N1CCN(C(c2ccccc2)c2ccccc2)CC1` it is 10.6 µM (active). The entry for `CN(C1CCOCC1)C1CCN(C(=O)c2cccc(Cl)c2)CC1` is “inactive”.

Take `CCC(C)NC(=O)C1COC2(CCN(C(=O)c3cccc(Cl)c3)CC2)N1C(=O)c1ccccc1C` (configuration not stated): the Potency result was “inactive”. On to `CC(C)c1ccccc1NC(=O)Cn1cccc1-c1nc(-c2ccccc2)no1`, for which the Potency was 4.22 µM (active). As for `O=C(Nc1c(C(=O)N2CCN(c3ccc(F)cc3)CC2)oc2ccccc12)c1ccco1`, the Potency result was “inactive”. The same measure for `COc1ccc(-c2cc(-c3cccc(NC(C)=O)c3)cn3cncc23)cn1`: 21.7 µM (active); for `O=C(Nc1ccc(Br)cc1F)c1cc(S(=O)(=O)NC2CCCC2)ccc1F`: “inactive”; for `O=C(NCc1ccc(C(F)(F)F)cc1F)[C@H]1CCC[C@@H](O)C1`: “inactive”. For `Cc1[nH]c2c(C)cccc2c(=O)c1Br`, the Potency is 5.31 µM (active). Consider `O=C(C1CCC1)N1CCC2(CC1)CC(N(Cc1ccccc1)C1CC1)CCO2` (configuration not stated), for which the Potency result was “inactive”. The entry for `Cc1ccc(C)c(CN2C(=O)c3ccccc3S(=O)(=O)c3ccc(C(=O)N4CCCCCC4)cc32)c1` is “inactive”. The same measure for `NNC(=O)CN1C(=O)Nc2ccc(Cl)cc2C1c1ccccc1` (configuration not stated): “inactive”; for `O=C(Nc1cccnc1)c1ccc(Cl)c(S(=O)(=O)N2CCc3ccccc32)c1`: “inactive”; for `CCCc1cc(=O)oc2cc(C)cc(OCC(=O)Nc3ccccn3)c12`: 2.11 µM (active). The entry for `COc1ccccc1NC(=O)Cn1cccc1-c1nc(-c2ccc(F)cc2)no1` is “inactive”; for `O=C(COc1ccc(Cl)cc1)NCCc1csc(-c2cccc(F)c2)n1` it is “inactive”.

On to `COc1cc(CN2Cc3ccccc3C2)ccc1OCC(O)CN1CCOCC1` (configuration not stated), for which the Potency result was “inactive”. The entry for `Cc1cccc(CNC(=O)c2cc3c(N4CCSCC4)nc(C)cn3n2)c1` is “inactive”; for `CCCCOCc1cc(CN2CCN(c3cccc(Cl)c3)CC2)c(O)c2ncccc12` it is 6.68 µM (active); for `COc1cccc(CC(=O)N2CCCC(CN3CCCC3)CC2)c1` (configuration not stated) it is 15 µM (active). The figure for `O=C(CN1CCN(C(=O)c2ccco2)CC1)Nc1cc(Cl)ccc1Cl` is 5.96 µM (active). The figure for `Cc1cc(Nc2cccc(F)c2)nc(NCc2ccccc2)n1` is 8.41 µM (active).

`O=C(c1cc(NC(=O)C23CC4CC(CC(C4)C2)C3)cc(NC(=O)C23CC4CC(CC(C4)C2)C3)c1)N1CCCCC1`: the Potency is 5.96 µM (active). On to `Cc1cnc(C(=O)Nc2cccc3cccnc23)cn1`, for which the Potency is 2.66 µM (active). The same measure for `Cc1cc(C[C@@H]2COC[C@@H]2NC(=O)CCc2ccc(=O)[nH]n2)on1`: “inactive”; for `COc1ccc(CCc2nc3nccc(-c4ccc5c(c4)OCCCO5)n3n2)cc1OC`: “inactive”.

For the molecule `CCCCCCCn1c(NC(=O)CC)nc2ccccc21`, the Potency is 16.8 µM (active). On to `O=C(COc1ccc(F)cc1)N1CCC(c2noc(-c3ccncc3)n2)C1` (configuration not stated), for which the Potency entry was “inactive”.

`COc1ccc(C(=O)c2nccc3cc(OC)c(OC)cc23)cc1OC`: the Potency result was “inactive”. The figure for `O=C(Nc1ccncc1)c1cc(-c2cccc(Br)c2)nc2ccccc12` is 13.3 µM (active). The same measure for `O=C1NC2(CCN(C(=O)c3cccnc3)CC2)Oc2ccccc21`: “inactive”. The entry for `CCC(=O)N1CCc2cc(S(=O)(=O)CCC(=O)NCc3ccc(OC)cc3)ccc21` is “inactive”; for `CCOC(=O)c1c(C)[nH]c(C)c1S(=O)(=O)N1CCN(c2cccc(C(F)(F)F)c2)CC1` it is “inactive”; for `CCOC(=O)c1cnc(-n2nc(C)cc2C)nc1NNc1nc(-c2ccccc2)cc(-c2ccccc2)n1` it is 2.11 µM (active). Consider `CC(C)(C)NC(=S)Nc1ccc(Nc2ccccc2)cc1`, for which the Potency result was “inactive”.

Turning to `CN1C(=O)CS(=O)(=O)C12CCN(C(=O)c1cc(F)ccc1Cl)CC2`, the Potency entry was “inactive”.

Consider `O=C(Cn1c(=O)n(Cc2ccc(C(=O)NCc3ccc4c(c3)OCO4)cc2)c(=O)c2ccccc21)Nc1cccc(Cl)c1`, for which the Potency was 5.96 µM (active). The same measure for `CCN(CC)CCC(c1ccc(OC)cc1)c1c(O)cc(OC)cc1OC` (configuration not stated): 6.68 µM (active). The same measure for `O=C(c1cc2c(s1)CCCC2)N1CCc2c(nc3cc[nH]n3c2=O)C1`: “inactive”. The entry for `O=C(NC1CCCN(c2cc(-c3ccc(Cl)cc3)[nH]n2)C1)c1ccc(Br)o1` (configuration not stated) is “inactive”; for `COCCN(CCOC)c1nc(N)c2c(N)nc3c(c2c1C#N)CC(=O)N3Cc1ccc(Cl)cc1` it is 5.96 µM (active). With `O=C1NCCCCCN(C(=O)CC2CCCC2)[C@@H]2C[C@@H](C(=O)N3CCc4ccccc4C3)C[C@H]12`, the Potency result was “inactive”. The entry for `O=C(NC1CC1)C1COC2(CCN(C(=O)c3ccc(F)cc3)CC2)N1C(=O)c1cccc(F)c1` (configuration not stated) is “inactive”; for `Fc1ccc(-c2ccc3ncc(Nc4ccnc(N5CCOCC5)c4)n3n2)cc1` it is 1.72 µM (active).
